mcGAS inh: blocks mouse cGAS activity. inhibition, % at 12.5 µM. recombinant cGAS, Kinase-Glo ATP depletion luminescence. 160,000 tested, 0.15% active. Q8C6L5
NPYLR7 ag: activates Aedes aegypti NPYLR7 receptor; activation, % at 10 µM; 270,000 tested, 0.15% active; AID 1259423; HEK293T NPYLR7/Galpha15, GCaMP6s calcium fluorescence; in the data active means activation above about 40%
hcGAS lum: blocks human cGAS activity; Q8N884; recombinant h-cGAS, ATP depletion, Kinase-Glo luminescence; inhibition, % at 12.5 µM; 290,000 tested, 0.081% active
Target sequence (Q8N884 whole entry, looked up): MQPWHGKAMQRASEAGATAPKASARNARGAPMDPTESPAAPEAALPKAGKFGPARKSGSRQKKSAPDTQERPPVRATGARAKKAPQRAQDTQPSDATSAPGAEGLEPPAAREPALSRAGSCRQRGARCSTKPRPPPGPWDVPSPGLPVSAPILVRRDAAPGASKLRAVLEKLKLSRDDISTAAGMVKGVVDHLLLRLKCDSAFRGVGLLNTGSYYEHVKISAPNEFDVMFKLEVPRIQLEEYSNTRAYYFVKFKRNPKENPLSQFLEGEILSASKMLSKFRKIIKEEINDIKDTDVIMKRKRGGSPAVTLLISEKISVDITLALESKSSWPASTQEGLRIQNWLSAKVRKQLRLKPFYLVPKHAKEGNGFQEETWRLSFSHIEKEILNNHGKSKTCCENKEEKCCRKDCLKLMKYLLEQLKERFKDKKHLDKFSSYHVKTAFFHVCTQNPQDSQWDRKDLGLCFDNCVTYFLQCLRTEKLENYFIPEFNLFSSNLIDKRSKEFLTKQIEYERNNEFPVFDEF
Large screens that a line does not name were inactive; ! = not active in a repeat. Most compounds without a hit are left out; they make up all but 0.28% or so of the library. Unless noted, no stated cut-off is given here; in the data, active means inhibition above about 40%; inactive means the rest.

Fc1cc(F)cc(C2C=C(c3ccco3)Nc3ncnn32)c1 (centres undefined)	NPYLR7 ag 77.9 (no result: mcGAS inh)
Cc1ccc(C(=O)NN2C(=O)C3C4C=CC(C5CC45)C3C2=O)cc1 (centres undefined)	none
COCCN1CC(CO)C2(CCN(C(=O)C3CC=CC3)CC2)C1 (centres undefined)	hcGAS lum 44.8 (no result: NPYLR7 ag)
COc1cccc(CCC2CCCN(C(=O)CSC)C2)c1 (centres undefined)	none (no result: mcGAS inh)
CCOC(=O)c1c(-c2ccccc2)csc1N=Cc1nc(-c2ccco2)oc1O	NPYLR7 ag 141
N#CC(=Cc1ccccc1I)c1ccccn1	none
O=C(Nc1ccc(Cl)cc1)N1CCCN(C2CC2)CC1	none (no result: mcGAS inh)
O=C(CN1C(=O)SC(=Cc2ccc(N3CCCCCC3)o2)C1=O)N1CCCCCC1	NPYLR7 ag 44.8 (no result: mcGAS inh)
CN1CCN(Cc2c(O)ccc3c2O/C(=C\c2cc4cc(Br)ccc4o2)C3=O)CC1	NPYLR7 ag 62
COc1cc(C=C2COc3ccccc3C2=O)ccc1OCc1ccccc1	none
CCOc1ccccc1NC(=O)Nc1ccc(N2CCN(c3ccccc3OC)CC2)c(C(=O)N2CCCC2)c1	none (no result: NPYLR7 ag)
CCCNC(=O)N1CCN(c2nc3c(s2)CN(C(=O)CC)CC3)CC1	none (no result: NPYLR7 ag)
CCN(CC)c1ccc(/C=C2\SC(=S)N(CCS(=O)(=O)O)C2=O)cc1	NPYLR7 ag 137
Cc1ccccc1-n1nc(C)c(-c2ccccc2)c1NC(=O)CN(CC(C)C)S(=O)(=O)c1ccc([N+](=O)[O-])cc1	none
O=C(O)c1csc(CSc2nnc(Cc3ccccc3)n2-c2cccc(C(F)(F)F)c2)n1	NPYLR7 ag 55
Cc1ccc(Oc2cnn(-c3ccc(F)cc3)c(=O)c2Nc2cccc(C(=O)N3CCN(C)CC3)c2)cc1	none
O=C(CCC(=O)N1CCc2ccccc2C1)NCCc1cccs1	none
CCCCCCOc1ccccc1-c1nc2ccccc2c(=O)n1CCc1ccc(OC)cc1	none
COc1ccc(S(=O)(=O)Oc2ccccc2CN(C(=O)Nc2ccccc2OC)C2CC2)cc1	none
O=C(O)CN1C(=O)/C(=C2\SC(=S)NC2=O)c2ccccc21	mcGAS inh 103
N#CC1C(=N)SC(=N)C(C#N)C1c1cccc(Cl)c1 (centres undefined)	none
CNc1ccc(-c2ccc(OC)nc2)cn1	none (no result: mcGAS inh)
O=c1c(O)c(-c2ccccc2)oc2cccc(O)c12	none (no result: mcGAS inh)
COc1cc(OC)c(C2=NOC3(CC(=O)N(c4cccc(Cl)c4)C3=O)C2)cc1OC (centres undefined)	NPYLR7 ag 83 (no result: mcGAS inh)
Nc1c(NC(=O)N2CCN(C3CCCC3)CC2)c(-c2ccc(Cl)cc2)nn1-c1ccccc1	hcGAS lum 164.0 (no result: mcGAS inh)
CC[n+]1c(C)cc(Cl)c2ccccc21	none
COc1ccc(NC(=O)CCC(=O)N2CCc3ccccc3C2)cn1	none
CN(Cc1cc(C(C)(C)C)n[nH]1)c1nc(CCN)nc2ccccc12	none (no result: mcGAS inh, NPYLR7 ag)
O=c1cc(O)c2ccc(O)cc2o1	none
COc1cccc(F)c1C(C)NC(=O)N(C)C(C)c1ccco1 (centres undefined)	none
O=C(CCn1c(=O)[nH]c2ccccc2c1=O)NCCc1ccccc1Cl	none (no result: mcGAS inh)
O=[N+]([O-])c1ccc(OC2=NS(=O)(=O)c3cc([N+](=O)[O-])ccc32)cc1	none
COc1ccc(C2=NN(C(=O)CN3CCC4(CC3)OCCO4)C(c3ccccc3OC)C2)cc1 (centres undefined)	hcGAS lum 78
CC(=O)Nc1cccc(NC(=O)CSc2nc3c(-c4ccccc4)c(C)nn3c(=O)[nH]2)c1	none
COC(=O)C(C)Oc1cc(OC(C)C(=O)OC)c2c3c(c(=O)oc2c1)CCC3 (centres undefined)	none (no result: mcGAS inh)
O=c1oc2cc(O)ccc2cc1-c1nc2ccccc2o1	NPYLR7 ag 216 (no result: mcGAS inh)
Cc1ccc(N2CC(C(=O)N3CCN(c4ncnc5c4nnn5Cc4ccccc4)CC3)CC2=O)cc1 (centres undefined)	none
N#CC(=Cc1c(F)c(F)c(F)c(F)c1F)c1ccccn1	NPYLR7 ag 99
CCOc1ccc2nc(Nc3nc(C)c(C)c(C)n3)nc(C)c2c1	none
Nc1c(O)ccc2c1C(=O)c1ccccc1C2=O	none
Cc1noc(C)c1C(=O)NCC1Cc2ccccc21 (centres undefined)	none (no result: mcGAS inh)
Cc1ccc(OCCNC(=O)N2CCN(S(=O)(=O)c3ccccc3Cl)CC2)c(C)c1	NPYLR7 ag 46.1
CCC(C(=O)Nc1cccc(C2SCC(=O)N2c2ccc(C(F)(F)F)cc2)c1)c1ccccc1 (centres undefined)	none
COc1c(Cl)cc(C(=O)NCC(c2cccc(F)c2)N(C)C)cc1Cl (centres undefined)	none
O=C(O)CN1C(=O)/C(=C\c2ccc(OC(=O)c3ccc(Cl)cc3)cc2)SC1=S	none
CCCCC(CC)CNC(=O)c1cnc2c(-c3ccc(F)cc3)cnn2c1C (centres undefined)	none
O=C1/C(=C/c2cc3cc(Br)ccc3o2)Oc2c1ccc(O)c2CN1CCOCC1	none
CCN1C(=O)/C(=C2\SC(=S)NC2=O)c2ccccc21	none
COc1ccc2c(c1OC)C(=O)N(c1cccc(Cl)c1)C2=O	none (no result: mcGAS inh)
CCCc1ccccc1N1C(=O)CSC1c1ccc(NC(=O)CCl)cc1 (centres undefined)	NPYLR7 ag 42
COCCNC(=O)N1CCc2nc(N3CCN(C)CC3)sc2C1	hcGAS lum 58.2 (no result: NPYLR7 ag)
CCN1CCN(Cc2c(O)ccc3c2O/C(=C\c2cc4cc(Br)ccc4o2)C3=O)CC1	NPYLR7 ag 79
O=C(NCc1ccccn1)c1ccc(NC(=O)c2ccco2)cc1	none (no result: mcGAS inh)
O=C(O)C1C2CC3C1C(=O)Oc1ccccc1C1c4sc(=O)[nH]c4SC2C13 (centres undefined)	none
CN(C)C1CCCN(C(=O)C23CC4CC(C2)CC(n2cncn2)(C4)C3)CC1 (centres undefined)	none
CCOC(=O)c1cnc(-c2ccccc2)nc1NCCc1cccs1	none
O=[N+]([O-])c1cc([N+](=O)[O-])c2oc(-c3ccccc3)c(Br)c2c1O	mcGAS inh 91, hcGAS lum 82
COCC1CCCN(C(=O)c2ccc(-c3cc4ccccc4nc3OC)nc2)C1 (centres undefined)	none
O=C(CC1C=CCC1)N1CCN(Cc2cccc(-c3noc(-c4cccnc4)n3)c2)CC1 (centres undefined)	none
O=c1oc2c(CN3CCN(CCO)CC3)c(O)ccc2cc1-c1ccccn1	none (no result: mcGAS inh)
CC(C)Cn1c(N)c(C(=O)CSc2nccn2C)c(=O)n(C)c1=O	none
CC(C)=CC(=O)N1CCN(c2nc3ccccc3nc2-c2ccccc2)CC1	none (no result: NPYLR7 ag)
Cc1ccc(CNC(=O)NC(c2ccc3c(c2)OCCCO3)C(C)C)cc1F (centres undefined)	NPYLR7 ag 47
COc1ccc(-c2csc(NC(=O)CCl)n2)c(O)c1	mcGAS inh 60
O=C1C2C3C=CC(CC3)C2C(=O)N1/N=C\c1cc([N+](=O)[O-])c(O)cc1O (centres undefined)	mcGAS inh 66
CCc1ccccc1C1c2cccn2CCCN1Cc1ccccc1[N+](=O)[O-] (centres undefined)	none
O=C(CCC(=O)c1cccs1)NCc1ccccc1F	none
CCCc1nnc(SCc2ccc(OCCC(C)C)cc2)n1N	none (no result: mcGAS inh)
NC(=O)n1c(O)c(C(=O)c2cccs2)c2cc(Cl)ccc21	hcGAS lum 67 (no result: mcGAS inh)
COc1ccc(OCC(=O)NCc2cc(-c3ccc4c(c3)OCO4)on2)cc1	none
CC1C(=O)N(c2ccc(F)cc2F)CCN1C(=O)c1cccc(Br)c1 (centres undefined)	none
O=C(NCc1ccc(Cl)cc1)c1nnn(Cc2cccc(F)c2)c1-n1cccc1	none
